# Test results: PubChem BioAssay (Tox21)
# Several values for one entry are separate records, joined by “and”; a condition that tells them apart may be missing. Equal entries are not always repeated. Results filed as inconclusive are left out. A call without a number means that no potency is given here. Some compounds were tested as several samples or in several runs, with calls that do not always agree. Activity calls are given as the source filed them. Unless noted, calls follow the shape of the full dose curve.
# Experiments:
# [1] = Nuclear factor erythroid 2-related factor 2/antioxidant responsive element (Nrf2/ARE) small molecule agonists: qHTS cell viability counter screen in human keratinocytes (AID 1919968; active = well fitted curve in the direction sought with a large enough effect in the repeat runs; an effect the other way counts as inactive or inconclusive; also: nearly all actives have a fitted effect of over 55% in size; also: potency is read from the fitted curve at half-maximal effect)
# Procedure, shortened: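 Measured as CellTiter-Fluor fluorescence, this readout tracks cytotoxicity in the same wells as the ARE-luciferase screen. HaCaT reporter cells (1,500/well) received compounds after a 5 h pre-incubation and were exposed for 23 h.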
# [2] = target: KiSS-1 receptor (Homo sapiens) (UniProt Q969F8); experiment: Human kisspeptin (KISS1R) small molecule agonists, calcium flux assay in KISS1R-HEK293 cells (AID 1920064; active = well fitted curve in the direction sought with a large enough effect in the repeat runs; an effect the other way counts as inactive or inconclusive)
# Procedure, shortened: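 Measures KISS1R agonism through calcium-sensitive dye fluorescence in stably transfected HEK293 cells, read for 3 min after pin-tool compound delivery; 15-point titrations in triplicate.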
# [3] = p53 small molecule agonists, cell-based qHTS assay with human liver microsomes (AID 1963577)
# Procedure, shortened: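 Compounds act here after metabolic activation: human liver microsomes and NADPH, both at 0.5 mg/mL final, were co-added to p53RE-bla cells. Incubation ran 16 h at 37 C, followed by LiveBLAzer detection.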
# [4] = p53 small molecule agonists, cell-based qHTS assay with rat liver microsomes (AID 1963578)
# Procedure, shortened: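 Read-out is beta-lactamase reporter fluorescence (LiveBLAzer, 2 h, room temperature, dark) in p53RE-bla cells treated 16 h at 37 C with compound, rat liver microsomes and NADPH, both 0.5 mg/mL final.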
# [5] = p53 small molecule agonists, cell-based qHTS assay with human liver microsomes: qHTS cell viability counter screen (AID 1963579); also: nearly all actives have a fitted effect of over 45% in size; also: potency is read from the fitted curve at half-maximal effect
# Procedure, shortened: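 Cells carrying the p53 response-element beta-lactamase reporter are treated for 16 h at 37 C with test compounds in the presence of human liver microsomes and NADPH (both 0.5 mg/mL final); ATP-based CellTiter-Glo luminescence then reports viability.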
# [6] = p53 small molecule agonists, cell-based qHTS assay with rat liver microsomes: qHTS cell viability counter screen (AID 1963580); also: nearly all actives have a fitted effect of over 45% in size; also: potency is read from the fitted curve at half-maximal effect
# Procedure, shortened: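 HCT-116 p53RE-bla, 4,000 cells/well, 5 h pre-incubation; cpd + rat liver microsomes 0.5 mg/mL + NADPH 0.5 mg/mL (final); 16 h, 37 C; CellTiter-Glo, 30 min RT; luminescence.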
# [7] = p53 small molecule agonists, cell-based qHTS assay: qHTS cell viability counter screen (AID 1963581); also: nearly all actives have a fitted effect of over 45% in size; also: potency is read from the fitted curve at half-maximal effect
# Procedure, shortened: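 In the same plates used for the p53 bla reporter, HCT-116 cells given compounds for 16 h at 37 C received CellTiter-Glo; luminescence was recorded 30 min later at room temperature.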
# [8] = p53 small molecule agonists, cell-based qHTS assay (AID 1963582; active = well fitted activation curve with a large enough effect in the signal ratio in the repeat runs, not every such curve was filed as active; the % refers to the signal ratio)
# Procedure, shortened: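 Compounds are pin-transferred in DMSO onto p53RE-bla cells and incubated 16 h at 37 C. The B/G FRET beta-lactamase substrate is then applied for 2 h at RT and fluorescence recorded.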
# [9] = target: 5-hydroxytryptamine receptor 2A (Homo sapiens) (UniProt P28223); experiment: 5-hydroxytryptamine receptor 2A (HTR2A) small molecule antagonists, cell-based qHTS assay (AID 1963586); also: nearly all actives have a fitted effect of over 45% in size; also: potency is read from the fitted curve at half-maximal effect
# Procedure, shortened: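 Antagonist-mode intracellular calcium assay: DOI (4 nM) added after 5 min compound pre-incubation at room temperature to dye-loaded HTR2A-CHO cells. Fluorescence followed for 3 min, sampled every second.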
# [10] = target: 5-hydroxytryptamine receptor 2A (Homo sapiens) (UniProt P28223); experiment: 5-hydroxytryptamine receptor 2A (HTR2A) small molecule agonists, cell-based qHTS assay (AID 1963587); also: nearly all actives have a fitted effect of over 30% in size; also: potency is read from the fitted curve at half-maximal effect
# Procedure, shortened: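 Kinetic calcium-flux fluorescence (2 min, 1 sec intervals) after compound addition in agonist mode. HTR2A-CHO cells were cultured 18 h, then dye-loaded 1 h at 37 C.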
# [11] = target: Muscarinic acetylcholine receptor M1 (Homo sapiens) (UniProt P11229); experiment: Cholinergic receptor muscarinic 1 (CHRM1) small molecule antagonists, cell-based qHTS assay (AID 1963588); also: nearly all actives have a fitted effect of over 40% in size; also: potency is read from the fitted curve at half-maximal effect
# Procedure, shortened: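 CHRM1-CHO calcium-flux assay, antagonist mode. Cells were seeded 18 h, dye-loaded 1 h at 37 C and given compound for 5 min at RT, then acetylcholine was added at 50nM. FDSS fluorescence was read 3 min; 15 concentrations, three runs.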
# [12] = target: Muscarinic acetylcholine receptor M1 (Homo sapiens) (UniProt P11229); experiment: Cholinergic receptor muscarinic 1 (CHRM1) small molecule agonists, cell-based qHTS assay (AID 1963589); also: nearly all actives have a fitted effect of over 35% in size
# Procedure, shortened: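 Each compound was tested at 15 concentrations across three independent runs on dye-loaded CHO cells stably expressing human CHRM1, reading intracellular calcium fluorescence kinetically at 1 sec intervals.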
# [13] = cAMP Responsive Elements (CRE) small molecule agonists, cell-based qHTS assay (AID 1963590)
# Procedure, shortened: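 Cell line: CRE-bla HEK 293T; medium DMEM/10% dialyzed FBS/0.1 mM NEAA/1 mM pyruvate/25 mM HEPES; 3 h compound exposure; beta-lactamase FRET readout after 2 h substrate loading at RT.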
# [14] = cAMP Responsive Elements (CRE) small molecule antagonists, cell-based qHTS assay (AID 1963591; active = well fitted inhibition curve with a large enough effect in the signal ratio in the repeat runs, not every such curve was filed as active; the % refers to the signal ratio)
# Procedure, shortened: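 Inhibition of NKH477-driven (0.25 uM final) CRE-beta-lactamase signal in HEK293T cells, 3 h compound exposure at 37 °C, detected by FRET substrate fluorescence.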
# [15] = target: Beta-2 adrenergic receptor (Homo sapiens) (UniProt P07550); experiment: Adrenergic beta2 receptor (ADRB2) small molecule antagonists, cell-based qHTS assay (AID 1963592); also: nearly all actives have a fitted effect of over 50% in size; also: potency is read from the fitted curve at half-maximal effect
# Procedure, shortened: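 Cells (CHO, stable ADRB2 overexpression) incubated 18-20hr at 37C; compounds added from DMSO; agonist mix (1nM isoproterenol, 100uM IBMX, 25uM Ro-20-1724) added; 0.5hr RT; d2-cAMP and anti-cAMP-cryptate added; 1hr RT; 665/615 nm read.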
# [16] = target: D(2) dopamine receptor (Homo sapiens) (UniProt P14416); experiment: Dopamine D2 receptor (DRD2) small molecule agonists, cell-based qHTS assay (AID 1963594); also: nearly all actives have a fitted effect of over 35% in size
# Procedure, shortened: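 cAMP accumulation in DRD2-HEK293 cells measured by HTRF after 1 h detection; compounds added 10 min before NKH477 (200nM […]) forskolin-analogue stimulation, 30 min at room temperature, with Ro20-1724 present at 0.1 mM final.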
# [17] = target: Beta-2 adrenergic receptor (Homo sapiens) (UniProt P07550); experiment: Adrenergic beta2 receptor (ADRB2) small molecule agonists, cell-based qHTS assay (AID 1963593);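 also: CHO cells stably overexpressing human ADRB2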
# Procedure, shortened: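 CHO cells stably over-expressing ADRB2 were plated overnight at 37C, then dosed with compounds plus a stimulation mix containing 100uM IBMX and 25uM Ro-20-1724 for 0.5hr at room temperature. cAMP was measured by HTRF competition, 1hr.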
# [18] = target: D(2) dopamine receptor (Homo sapiens) (UniProt P14416); experiment: Dopamine D2 receptor (DRD2) small molecule antagonists, cell-based qHTS assay (AID 1963595; active = well fitted inhibition curve with a large enough effect in the signal ratio in the repeat runs, with a control signal flat; the % refers to the signal ratio)
# Procedure, shortened: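 Readout: HTRF cAMP, cAMP-d2 competing with cellular cAMP for anti-cAMP cryptate, read after 1 h. Cells: DRD2-HEK293. Conditions: 0.1 mM Ro20-1724, 12 nM quinpirole, 200 nM NKH477, 30 min RT.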
# [19] = G protein-coupled receptor (GPCR) small molecule agonists, calcium flux assay: HEK293 wild type cell line counter screen (AID 1920065)
# Procedure, shortened: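 Readout: fluorescence at 480 nm excitation/540 nm emission, sampled at 1 s intervals for 3 min. Cells had been cultured 18 h, then dye-loaded 1 h at 37 C before compound or ATP addition.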
# Chain of D(2) dopamine receptor (Homo sapiens) (P14416 whole entry, looked up): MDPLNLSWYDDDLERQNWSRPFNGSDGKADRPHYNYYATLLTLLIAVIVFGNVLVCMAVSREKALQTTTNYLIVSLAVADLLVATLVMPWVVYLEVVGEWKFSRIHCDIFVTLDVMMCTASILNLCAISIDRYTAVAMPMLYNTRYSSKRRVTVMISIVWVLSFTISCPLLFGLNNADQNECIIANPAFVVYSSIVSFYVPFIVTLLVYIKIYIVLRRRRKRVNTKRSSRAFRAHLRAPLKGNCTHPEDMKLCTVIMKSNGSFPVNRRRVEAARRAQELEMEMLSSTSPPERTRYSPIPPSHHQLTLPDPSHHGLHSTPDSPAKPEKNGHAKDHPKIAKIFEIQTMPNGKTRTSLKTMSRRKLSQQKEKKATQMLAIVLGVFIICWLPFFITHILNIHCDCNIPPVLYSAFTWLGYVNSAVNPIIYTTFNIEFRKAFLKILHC
# Chain of Beta-2 adrenergic receptor (Homo sapiens) (P07550 whole entry, looked up): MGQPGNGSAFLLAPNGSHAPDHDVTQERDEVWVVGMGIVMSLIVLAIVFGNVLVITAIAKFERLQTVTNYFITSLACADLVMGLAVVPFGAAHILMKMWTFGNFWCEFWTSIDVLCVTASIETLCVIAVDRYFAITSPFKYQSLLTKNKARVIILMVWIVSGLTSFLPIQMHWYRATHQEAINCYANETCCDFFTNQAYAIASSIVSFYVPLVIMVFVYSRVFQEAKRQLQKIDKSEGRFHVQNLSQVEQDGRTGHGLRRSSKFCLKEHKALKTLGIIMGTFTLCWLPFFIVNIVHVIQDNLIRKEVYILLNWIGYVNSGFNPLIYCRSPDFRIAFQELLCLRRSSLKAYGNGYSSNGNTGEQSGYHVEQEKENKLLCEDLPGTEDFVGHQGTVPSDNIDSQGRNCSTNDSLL
# Chain of KiSS-1 receptor (Homo sapiens) (Q969F8 whole entry, looked up): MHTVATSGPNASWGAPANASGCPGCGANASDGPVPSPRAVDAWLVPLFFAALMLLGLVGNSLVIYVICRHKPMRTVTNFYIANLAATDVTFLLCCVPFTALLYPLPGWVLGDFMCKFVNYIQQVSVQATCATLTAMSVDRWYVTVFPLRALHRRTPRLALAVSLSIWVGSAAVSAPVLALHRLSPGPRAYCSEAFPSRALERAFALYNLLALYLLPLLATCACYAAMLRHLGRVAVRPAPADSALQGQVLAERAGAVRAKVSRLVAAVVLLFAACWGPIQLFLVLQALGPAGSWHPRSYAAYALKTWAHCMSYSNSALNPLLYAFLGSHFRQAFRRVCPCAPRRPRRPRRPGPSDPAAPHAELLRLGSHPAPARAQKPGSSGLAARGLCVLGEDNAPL
# Chain of 5-hydroxytryptamine receptor 2A (Homo sapiens) (P28223 whole entry, looked up): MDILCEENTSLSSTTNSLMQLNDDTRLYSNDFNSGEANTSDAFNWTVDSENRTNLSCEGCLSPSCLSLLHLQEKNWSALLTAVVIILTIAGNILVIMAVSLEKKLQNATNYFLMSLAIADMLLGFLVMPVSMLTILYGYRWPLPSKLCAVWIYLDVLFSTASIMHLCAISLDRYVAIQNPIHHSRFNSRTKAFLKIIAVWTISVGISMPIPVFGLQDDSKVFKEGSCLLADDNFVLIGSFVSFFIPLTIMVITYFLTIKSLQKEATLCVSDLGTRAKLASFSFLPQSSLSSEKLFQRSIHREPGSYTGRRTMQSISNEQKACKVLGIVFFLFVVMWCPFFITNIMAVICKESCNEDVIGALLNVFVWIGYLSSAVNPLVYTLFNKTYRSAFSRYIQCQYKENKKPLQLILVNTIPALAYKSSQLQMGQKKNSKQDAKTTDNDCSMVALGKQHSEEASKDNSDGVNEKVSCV
# Chain of Muscarinic acetylcholine receptor M1 (Homo sapiens) (P11229 whole entry, looked up): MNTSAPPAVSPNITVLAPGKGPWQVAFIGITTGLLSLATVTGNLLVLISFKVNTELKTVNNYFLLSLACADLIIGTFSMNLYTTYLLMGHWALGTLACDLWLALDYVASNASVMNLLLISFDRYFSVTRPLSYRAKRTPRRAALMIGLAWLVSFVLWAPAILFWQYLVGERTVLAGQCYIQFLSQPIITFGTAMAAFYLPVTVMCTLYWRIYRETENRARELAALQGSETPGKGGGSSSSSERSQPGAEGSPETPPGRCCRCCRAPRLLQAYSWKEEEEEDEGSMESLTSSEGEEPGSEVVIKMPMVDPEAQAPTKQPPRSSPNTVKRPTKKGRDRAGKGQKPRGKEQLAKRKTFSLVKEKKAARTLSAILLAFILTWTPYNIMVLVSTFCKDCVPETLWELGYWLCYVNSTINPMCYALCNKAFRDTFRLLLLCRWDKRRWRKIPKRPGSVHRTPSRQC
Compound,Potency [1],Potency [2],Potency [3],Potency [4],Potency [5],Potency [6],Potency [7],Potency [8],Potency [9],Potency [10],Potency [11],Potency [12],Potency [13],Potency [14],Potency [15],Potency [16],Potency [17],Potency [18],Potency [19]
c1cc2c(c(N3CCNCC3)c1)OCCO2,inactive,inactive,inactive,inactive,inactive,inactive,inactive,inactive,729 nM (active),60.1 nM (active),inactive,inactive,inactive,inactive,15 µM (active),inactive,,,
OCCOc1ccccc1,inactive,inactive,inactive,inactive,inactive,inactive,inactive,inactive,,inactive,,inactive,inactive,inactive,,inactive,inactive,inactive,
Cn1c(N)nc2c3cccnc3ccc21,inactive,inactive,,inactive,inactive,inactive,inactive,inactive,inactive,,inactive,inactive,inactive,inactive,inactive,inactive,inactive,inactive,inactive
C[C@]12C=CC3=C4CCC(=O)C=C4CC[C@H]3[C@@H]1CC[C@@H]2O,inactive,inactive,,,inactive,inactive,inactive,,,,,,,,inactive,inactive,inactive,inactive,
CC(C)Nc1ccc(Nc2ccccc2)cc1,30.5 µM (active),,,inactive,28.8 µM (active) and 28.9 µM (active),,,inactive,11.8 µM (active) and 16.8 µM (active),inactive,11.9 µM (active),inactive,,,inactive,,,,inactive
CCCCCCCCCCCCCCCCn1cc[n+](C)c1,inactive and 27.6 µM (active) and 13.7 µM (active),,inactive,,37.1 µM (active) and inactive and 46.2 µM (active),inactive and 36.7 µM (active) and 32.5 µM (active),25.8 µM (active),inactive,inactive,,inactive and 950 nM (active) and 2.66 µM (active),inactive,inactive,inactive,inactive,,inactive,inactive,inactive
Nc1ccc(Cl)cc1N,inactive,inactive,,inactive,inactive,inactive,inactive,inactive,inactive,20.3 µM (active) and 6.16 µM (active),inactive,inactive,,inactive,inactive,inactive,inactive,inactive,inactive
O=P(OCC(Br)CBr)(OCC(Br)CBr)OCC(Br)CBr (stereo not given),inactive,inactive,,inactive,inactive,,inactive,inactive,inactive,inactive,inactive,inactive,,inactive,inactive,inactive,,inactive,inactive
CCOC(=O)Nc1cccc(OC(=O)Nc2ccccc2)c1,inactive,inactive,inactive,inactive,inactive,inactive,inactive,inactive,inactive,inactive,inactive,inactive,inactive,inactive,inactive,inactive,inactive,inactive,
CCC[N+](=O)[O-],2.68 µM (active) and inactive,inactive,inactive,inactive,inactive,,inactive,,inactive,inactive,inactive,inactive,,inactive,,inactive,inactive,inactive,
C=C(C)C(=O)OCC(CC)CCCC (stereo not given),inactive,,inactive,inactive,inactive,inactive,inactive,,inactive,inactive,inactive,inactive,inactive,inactive,inactive,inactive,inactive,inactive,inactive
CCN(CC)Cc1nccn1-c1ccc([N+](=O)[O-])cc1C(=O)c1ccccc1Cl,inactive,inactive,inactive,inactive,inactive,inactive,inactive,inactive,inactive,inactive,inactive,inactive,inactive,inactive,inactive,inactive,,,
O=NN(c1ccccc1)c1ccccc1,inactive,inactive,inactive,inactive,inactive,inactive,inactive,inactive,inactive,inactive,inactive,inactive,inactive,inactive,inactive,inactive,inactive,inactive,
Nc1c(Br)cc([N+](=O)[O-])cc1[N+](=O)[O-],inactive,inactive,inactive,inactive,inactive,inactive,inactive,inactive,inactive,inactive,inactive,inactive,inactive,inactive,inactive,inactive,,inactive,
Cc1coc2c1CCC(C)C2 (stereo not given),inactive,inactive,inactive,,inactive,,inactive,inactive,inactive,inactive,inactive,inactive,inactive,inactive,inactive,inactive,,inactive,inactive
Clc1ccc(C(c2ccc(Cl)cc2)C(Cl)Cl)cc1,27.8 µM (active),,inactive,inactive,inactive,,41.4 µM (active),inactive,inactive,inactive,0.135 µM (active),inactive,,inactive,inactive,inactive,,,inactive
Cc1ccc2ccccc2c1,inactive,,inactive,inactive,inactive,inactive,inactive,,,inactive,inactive,inactive,inactive,inactive,inactive,inactive,inactive,inactive,inactive
